This is a sample that favours compounds with a hit; in the whole collection about 2.7% have one here.
gsp ag: qHTS for Agonist of gsp, the Etiologic Mutation Responsible for Fibrous Dysplasia/McCune-Albright Syndrome: qHTS. gsp mutant cells, cAMP HTRF, 30 min. Potency, µM (titrated, usually from 76.9 µM), for the others: at the top dose activation (cAMP increase), hits mostly activators. actives 0.13% (n = 340,000). AID 624287, 2012; active = well fitted activation curve with a large enough effect; inconclusive = small, poorly fitted or top-dose-only effect, or another doubt; inactive = no such curve, though single readings can be large or run the other way; cell line not stated here;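 note: phosphodiesterase inhibitor Ro 20-1724 added with compounds to block cAMP breakdown; potency is the fitted concentration of half-maximal effect; nearly all actives have a fitted effect of over 60% in size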
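Cells stably selected in G418 were plated at 2000/well, grown 16-24 hr, then given compounds in DMSO with the PDE inhibitor […] (300 uM solution added) for 30 min at 37C; cAMP was read by HTRF.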
Akt phos inh: HTS Assay for Inhibitors of Akt Phophorylation: Primary Screen. Neuro2A IGF-stimulated pAkt S473 HTRF, 20 min; stronger effect = lower value. actives 0.32% (n = 360,000). activity change, % for hits at 50 µM; in the data active = activity change below about -80%; inconclusive = mostly about -51% to -80%; note: % is set by controls: 0 for no effect and ±100 for the full control effect
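Neuro2A cells in DMEM with 0.5% FBS, overnight at 37 deg C, given compound at single 50 µM final, then IGF (6 nM final) for 20 min at 37 deg C. Lysed; phospho-Akt Ser473 by HTRF after 24 h, 665/615 ratio.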
RXFP1 antag: qHTS Assay for Antagonists of the Relaxin Receptor RXFP1. Relaxin receptor 1 (Homo sapiens), Q9HBX9. HEK293-RXFP1, relaxin-stimulated cAMP HTRF, 30 min; stronger effect = lower value. activity change, negative = inhibition, % at 57.5 µM. actives 0.59% (n = 350,000). AID 1259400, 2018;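 active = activity change of -60% or lower, but not beyond a set lower limit; inconclusive = change between -60% and -40%, or beyond the set limit; inactive = change above -40%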; note: % is set by controls: 0 for no effect and ±100 for the full control effect
Target sequence (Q9HBX9 whole entry, looked up): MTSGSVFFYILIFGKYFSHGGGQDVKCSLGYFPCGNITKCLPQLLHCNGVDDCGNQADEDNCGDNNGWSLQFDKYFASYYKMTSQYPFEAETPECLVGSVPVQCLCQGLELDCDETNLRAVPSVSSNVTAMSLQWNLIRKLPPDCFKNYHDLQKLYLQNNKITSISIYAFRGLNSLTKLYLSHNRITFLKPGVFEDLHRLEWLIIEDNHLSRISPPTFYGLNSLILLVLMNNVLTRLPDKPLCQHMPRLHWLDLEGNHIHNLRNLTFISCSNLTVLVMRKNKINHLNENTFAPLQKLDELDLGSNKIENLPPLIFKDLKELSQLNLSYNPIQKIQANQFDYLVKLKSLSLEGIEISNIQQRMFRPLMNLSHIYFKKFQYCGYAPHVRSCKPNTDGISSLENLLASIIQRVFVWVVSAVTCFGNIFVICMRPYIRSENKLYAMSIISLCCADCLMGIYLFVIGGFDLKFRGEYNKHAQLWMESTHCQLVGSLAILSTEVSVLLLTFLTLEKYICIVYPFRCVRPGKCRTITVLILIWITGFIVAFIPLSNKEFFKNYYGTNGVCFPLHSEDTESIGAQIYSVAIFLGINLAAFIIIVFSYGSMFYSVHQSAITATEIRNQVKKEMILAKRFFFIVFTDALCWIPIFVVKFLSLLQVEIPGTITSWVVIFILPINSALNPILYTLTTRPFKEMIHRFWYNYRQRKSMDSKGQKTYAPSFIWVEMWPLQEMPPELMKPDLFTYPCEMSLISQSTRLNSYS
gsp antag: qHTS for Antagonists of gsp, the Etiologic Mutation Responsible for Fibrous Dysplasia/McCune-Albright Syndrome: qHTS | gsp-mutant cells, cAMP HTRF, 30 min | Potency, µM (series often up to 76.9 µM), without a hit: at the top dose activity change, negative = inhibition, usual class: inhibitors | actives 0.4% (n = 340,000) | AID 624288, 2012; calls by dose curve; cell line not stated here;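 note: intracellular cAMP measured with PDE inhibitor Ro 20-1724 present during compound exposure; potency is the fitted concentration of half-maximal effect; % is set by controls: 0 for no effect and ±100 for the full control effect; nearly all actives have a fitted effect of over 65% in size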
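HTRF cAMP read-out (cAMP-d2 plus anti-cAMP antibody-K in lysis buffer, 30 min RT). Before lysis, cells are exposed to compounds with […] for 30 min at 37C in DPBS containing Ca/Mg, BSA and Tween 20.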
RXFP1 ag: qHTS Assay for Agonists of the Relaxin Receptor RXFP1; Potency, µM (doses to about 57.5 µM), without a hit: at the top dose activation, usual class: activators; AID 2676, 2010; actives 0.3% (n = 370,000); Relaxin receptor 1 (Homo sapiens), Q9HBX9; HEK293T-RXFP1 cAMP TR-FRET, 30 min; response scale: percent of porcine relaxin response, buffer zero; active = well fitted activation curve with a large enough effect; inconclusive = small, poorly fitted or top-dose-only effect; note: potency is the fitted concentration of half-maximal effect; % is set by controls: 0 for no effect and ±100 for the full control effect; nearly all actives have a fitted effect of over 60% in size
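Agonist response is measured as cAMP accumulation in an RXFP1-transfected HEK293T line under PDE4 inhibition. Values are scaled between buffer-only and 29 nM porcine relaxin, and EC50s come from standard Hill equation fits.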
ClpP mod: qHTS Assay for Activators of ClpP | ATP-dependent Clp protease proteolytic subunit (Bacillus subtilis (strain 168)), P80244 | Potency, µM (titrated, usually from 57.5 µM), for the others: at the top dose activity change, negative = active | purified B. subtilis ClpP, FRET peptide cleavage, 20 min | actives 1.9% (n = 340,000); active = well fitted falling curve with a large enough effect; inconclusive = small, poorly fitted or top-dose-only effect; inactive = no such curve, though single readings can be large or run the other way; note: potency is the fitted concentration of half-maximal effect; the source files actives as falling curves though it sought activators and does not explain the sign; nearly all actives have a fitted effect of over 65% in size
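Buffer: 100 mM Tris/HCl pH8, 100 mM KCl, 0.05% low protease BSA, 2.5% glycerol, 0.01% Tween-20. ClpP 10 microg/mL final; 20 min RT; delta FRET normalized to ADEP and DMSO controls.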
The depositor's hits bear a star; i = inactive; ? = inconclusive; . = no result given; [ ] = remark or other dose.

SMILES | gsp ag | Akt phos inh | RXFP1 antag | gsp antag | RXFP1 ag | ClpP mod
Nc1nc(-c2ccc(Cl)cc2)cc(C(F)(F)F)n1 | 0% | i | -16 | 2% | 1% | -24%
COc1cccc(-c2cc(C(F)(F)F)nc(N3CCC(C)CC3)n2)c1 | 7% | i | -14 | 8% | 3% | 25µM*
O=C(Nc1ccccc1)C1CCN(S(=O)(=O)c2cccs2)CC1 | 42% | i | -2 | 8% | 1% | 1%
COc1ccc2c(c1)c(CC(=O)Nc1ccc(C(C)=O)cc1)c(C)n2C(=O)c1ccc(Cl)cc1 | 0% | i | 3 | -17% | 5% | -3%
O=C(c1ccccc1)c1ccc(N2CCN(C(=O)c3cccc(F)c3F)CC2)c(F)c1 | ? | i | -11 | 40µM* | -2% | -7%
Cc1ccc(NC(=O)Cn2cc(C(F)(F)F)cc(Cl)c2=O)cc1S(=O)(=O)N1CCCCC1 | 4% | i | -13 | -5% | 1% | -1%
O=S(=O)(N/N=C/c1ccc(Cl)cc1)c1ccc(Cc2ncc(C(F)(F)F)cc2Cl)s1 | 1% | i | -4 | -12% | 1% | 0%
Brc1ccc(-c2csc(N3CCCCC3)n2)cc1 | . | . | . | . | 1% | .
CCc1ccc(CNC(=O)c2nn(-c3ccc(C)c(C)c3)nc2CO)cc1 | . | . | -5 | . | 4% | 3.5µM*
O=C(N=C1SC2CS(=O)(=O)CC2N1c1c(Cl)cccc1Cl)C1CC1 (stereo not given) | ? | i | 31 | 5% | 0% | -1%
CCN(CC)S(=O)(=O)c1ccc(-c2nnc(SCC(=O)N3c4ccccc4CC3C)n2CC)cc1 (stereo not given) | 0% | i | 0 | 28µM* | 0% | 1%
Cc1ccc(OC(=O)c2ccccc2)cc1C | 7%[15.4 µM] | i | -27 | 6% | . | 28µM*
Cc1ccc2c(CC(=O)N(C)c3c(N)n(Cc4ccccc4)c(=O)[nH]c3=O)coc2c1 | -11% | i | 7 | -3% | -1% | 25µM*
O=C(NCc1ccccc1)C1C(=O)Nc2ccccc2C(=O)N1Cc1ccccc1 (stereo not given) | . | i | . | . | . | -17%
O=C1/C(=C/c2ccc(O)cc2)SC(=S)N1CC1CCCO1 (stereo not given) | ? | i | -73* | 0% | -1% | .
Cc1ccc2c(c1)-c1cc(C)nn1C(c1ccc3c(c1)OCO3)N2 (stereo not given) | 9% | i | 3 | ? | 2% | 13µM*
CC1Cn2c(C(=O)NCc3ccccc3Cl)cc3cccc(c32)S1 (stereo not given) | . | . | -23 | . | 2% | 28µM*
O=[N+]([O-])c1cc(-c2nc3nc4ccccc4nc3n2CCc2ccccc2)cc([N+](=O)[O-])c1 | -1%[15.4 µM] | i | -8 | 35µM* | -2% | -2%
Cc1nn(C)c(C)c1C1Nc2ccccc2C(=O)N1O (stereo not given) | 11% | i | -7 | 4% | 0% | -3%
N#Cc1cc([N+](=O)[O-])ccc1N1CCN(c2ccccc2O)CC1 | 5%[15.4 µM] | i | -14 | ? | 0% | 1%
COc1ccccc1CCNC(=O)C(=O)Nc1cc2c3c(c1)CC(=O)N3CCC2 | 4% | i | -6 | -3% | -1% | -17%
Cc1onc(-c2ccccc2Cl)c1C(=O)Nc1cccc(S(=O)(=O)NC2=NCCC2)c1 | 8%[15.4 µM] | i | -8 | -6% | -1% | .
Oc1c(C=NCc2ccncc2)sc2ccccc12 | 8% | -103%* | 7 | -13% | 0% | -10%
CC(=O)Nc1cc(C(=O)c2ccccc2)ccc1N1CCOCC1 | -12% | i | -4 | -3% | 0% | 35µM*
Cc1ccc(NC(=O)/C=C/c2ccc(S(=O)(=O)N3CCOCC3)cc2)cc1S(=O)(=O)N(C)C | 13%[15.4 µM] | i | -25 | 35µM* | . | .
SMILES | gsp ag | Akt phos inh | RXFP1 antag | gsp antag | RXFP1 ag | ClpP mod
CCCCCCSc1cc(-c2nc3cnccn3c2NCCCC)ccc1OC | . | i | . | -4% | . | -26%
Cc1nc(N)c(C#N)c(-c2ccccc2Cl)c1C | 18% | i | -31 | -8% | 0% | ?
CN(C)c1oc(-c2ccccc2[N+](=O)[O-])nc1C#N | 6% | i | 1 | -2% | 2% | -12%
COc1ccc(-c2cc(-c3ccccc3)nc(-c3ccc4c(c3)NC(=O)CO4)c2)cc1 | 8% | . | -3 | -6% | 0% | 25µM*
Nc1c(S(=O)(=O)c2ccccc2)c2nc3ccccc3nc2n1/N=C/c1cccc(O)c1 | -5% | i | -9 | -16% | 2% | 10µM*
Brc1cc2c(cc1Br)OCCOCCOCCOCCO2 | -3%[15.4 µM] | i | -32 | -6% | 1% | .
CC(=O)Nc1cccc(-c2csc(Nc3ccc(C)cn3)n2)c1 | 5% | i | -60* | -29% | -1% | -11%
O=C1C(Cl)=C(N2CCCC2)C(=O)N1c1ccc(F)cc1 | 7%[15.4 µM] | i | -1 | -38% | 0% | 25µM*
CCOC(=O)CCCCC(=O)c1[nH]c(=O)[nH]c1CSc1nnc2c3cc(Br)ccc3n(C)c2n1 | . | . | . | . | 14µM* | .
Cc1ccc(N(CC(=O)N2CCN(c3ccc(Cl)cc3)CC2)S(=O)(=O)c2c(C)noc2C)cc1 | . | . | . | . | -1% | -8%
O=C(O)c1cccc(Nc2nc(-c3cc4ccccc4oc3=O)cs2)c1 | 5%[15.4 µM] | i | 1 | 35µM* | 6% | ?
CCC(C)NC(=O)Cn1ncc2c(C)n(Cc3ccc(F)cc3)c(C)c2c1=O (stereo not given) | . | . | -16 | . | -1% | -17%
CC(C)(C)c1nnc(NS(=O)(=O)c2ccc([N+](=O)[O-])cc2)s1 | -5% | i | -1 | -23% | 1% | -1%
NS(=O)(=O)c1ccc(NS(=O)(=O)c2ccc(C3CNC(=O)C3)cc2)cc1 (stereo not given) | -2%[15.4 µM] | i | 9 | 10% | -2% | 28µM*
Cc1ccccc1CNC(=O)c1cc2cccc3c2n1CC(C)S3 (stereo not given) | . | . | -33 | . | 7% | 40µM*
CC(C)C(NC(=O)Cc1ccccc1)C(=O)N1CCN(c2cccc(Cl)c2)CC1 (stereo not given) | 10% | i | 5 | 28µM* | 1% | 2%
COc1cc2cc(CN(Cc3cccnc3)C(=O)NCc3ccccc3)c(=O)[nH]c2cc1OC | 18% | i | 1 | -1% | 0% | 25µM*
CC(C)c1nc(Cl)c(C#N)c2c1COC(C)(C)C2 | -2% | i | -3 | 14% | -1% | -1%
Cc1ccc(OCc2nnc(N)s2)cc1 | -4% | i | 6 | 1% | 4% | .
COc1ccc(-c2ccc(-c3noc(-c4ccccc4)n3)c(OC)n2)cc1 | 1% | ? | -7 | -3% | 17% | 84%
